HepG2 viability: HepG2 cytotoxicity, counter-screen for TGF-b inhibitors | HepG2 CAGA-GFP viability, ATP luminescence, 18 h | 410,000 tested, 0.76% active | AID 588856 | Potency, µM (highest dose often 46.1 µM), hits mostly cytotoxic
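HepG2 CAGA-GFP cells (1000/well, DMEM with 1% FBS) received compound, then TGF-beta at 500 pg/mL final, and were incubated 18 hours at 37 degrees C. Viability was read by CellTiter-Glo luminescence. Media-only wells were set as complete cell-killing and DMSO as no toxicity.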
TGFb SMAD3 inh: TGF-b pathway inhibition | AID 588855 | HepG2 CAGA-GFP TGF-b/SMAD3 reporter, GFP fluorescence, 18 h; TGF-beta stimulated, 500 pg/mL final | Potency, µM (series often up to 46.1 µM), usual class: inhibitors | 410,000 tested, 1.2% active; further: nearly all actives have a fitted effect of over 65% in size
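Read-out: total well GFP (ex488/em500-530) summed from mean per-cell fluorescence. Cells: HEPG2 CAGA-GFP, 1% FBS DMEM, 18 h at 37 degrees C with 500 pg/mL final TGF-beta. Unstimulated wells served as the full-inhibition control; stimulated DMSO wells = 0%.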
DT40 TDP1 CPT: growth inhibition of DT40 Tdp1-/-;hTDP1 cells with camptothecin (screen for TDP1 inhibitors); chicken DT40 Tdp1-/-;hTDP1 cells + 20 nM CPT, ATP luminescence, 48 h; Potency, µM (titrated, usually from 46.2 µM), usual class: inhibitors; 420,000 tested, 12% active; further: nearly all actives have a fitted effect of over 55% in size
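Cell growth measured by CellTiter-Glo luminescence after a minimum 48 h, 37 C compound exposure with 20 nM CPT in Tdp1-knockout DT40 cells stably expressing hTDP1, seeded 400/well; qHTS titration format.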
IL-1B inflam inh: inhibitors of inflammasome signaling (IL-1 beta secretion); THP-1 LPS/ATP IL-1B secretion, AlphaLISA, 16 h; stronger effect = lower value; activity change, % at 57.5 µM; 360,000 tested, 4.7% active; in the data active means activity change below about -50%; inconclusive means mostly about -30% to -49%
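Secreted IL-1B measured by AlphaLISA bead assay after 16 h compound exposure of THP-1 cells; compounds (final up to 57.5 uM) added 1 h before LPS (250 ng/mL) and ATP (1.25 mM) stimulation; lower signal means less secretion.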
TDP1 inh: blocks human tyrosyl-DNA phosphodiesterase 1. 350,000 tested, 0.28% active. Potency, µM (top dose mostly 130 µM), hits mostly inhibitors. recombinant TDP1, AlphaScreen DNA substrate cleavage. AID 485290. Q9NUW8; further: nearly all actives have a fitted effect of over 40% in size
Target sequence (Q9NUW8 whole entry, looked up): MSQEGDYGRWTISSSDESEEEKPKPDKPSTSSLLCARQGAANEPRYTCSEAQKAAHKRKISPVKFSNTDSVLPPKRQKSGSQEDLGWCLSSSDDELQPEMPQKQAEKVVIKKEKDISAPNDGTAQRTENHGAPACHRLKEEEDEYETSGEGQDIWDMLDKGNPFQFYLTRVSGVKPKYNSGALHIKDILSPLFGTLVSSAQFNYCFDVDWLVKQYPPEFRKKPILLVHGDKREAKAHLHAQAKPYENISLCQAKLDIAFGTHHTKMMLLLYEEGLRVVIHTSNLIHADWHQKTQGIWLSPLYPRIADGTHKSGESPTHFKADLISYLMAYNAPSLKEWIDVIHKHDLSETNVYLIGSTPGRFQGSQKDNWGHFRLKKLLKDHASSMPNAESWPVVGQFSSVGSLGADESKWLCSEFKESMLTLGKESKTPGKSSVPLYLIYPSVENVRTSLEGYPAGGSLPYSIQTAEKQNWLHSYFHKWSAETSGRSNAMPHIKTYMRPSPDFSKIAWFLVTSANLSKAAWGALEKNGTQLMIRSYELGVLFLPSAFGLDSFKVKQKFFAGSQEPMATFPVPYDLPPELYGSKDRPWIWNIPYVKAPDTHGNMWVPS
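AlphaScreen read-out: signal falls as enzyme removes the 3' tyrosine-FITC from a 5'-biotinylated DNA oligo (15 nM, 5 min, RT). Enzyme was E. coli-made recombinant Tdp1 at 1 nM, exposed to compound for 15 min beforehand; beads 10 ug/ml, 10 min.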
DT40 TDP1 no CPT: qHTS for Inhibitors of human tyrosyl-DNA phosphodiesterase 1 (TDP1): qHTS in cells in absence of CPT; DT40 Tdp1-/- hTDP1 cells, no CPT, ATP luminescence, 48 h; Potency, µM (doses to about 46.2 µM), most hits filed as inhibitors; 420,000 tested, 15% active; further: nearly all actives have a fitted effect of over 55% in size
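Camptothecin absent (DMSO only). Human TDP1-complemented DT40 knockout cells, 400 cells/well, 37 °C for minimum 48 hr; ATP measured via CellTiter-Glo, 30 min dark incubation, luminescence.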
Each line names hits and unclear results; the compound was inactive in the other large screens; ! = a repeat was not active. In the library only some 18% were active in any assay of this set; here they are far more common. Unless noted, the call rests on the fitted dose curve; in most records, active means well fitted curve in the direction sought with a large enough effect; inconclusive means small, poorly fitted or top-dose-only effect, or another doubt; inactive means no such curve, though single readings can be large; an effect the other way counts as inactive or inconclusive.

C=C1CC2C3CC[C@@]4(OCOC45COCO5)[C@@]3(C)C(O)CC2[C@@]2(C)CCC(=O)C=C12 (stereo not given in full)	DT40 TDP1 CPT inconclusive, IL-1B inflam inh -101, DT40 TDP1 no CPT 18µM
Cc1ccc(C(C)(C)C)cc1S(=O)(=O)N1CC(=O)Nc2ccccc21	IL-1B inflam inh -99.7, DT40 TDP1 no CPT inconclusive
O=C(O)/C=C/C(=O)Nc1ccc(C2(c3ccc(NC(=O)/C=C/C(=O)O)cc3)c3ccccc3-c3ccccc32)cc1	none (no result: TDP1 inh)
Cc1cccc(N(CC(=O)NCc2ccc(F)cc2)C(=O)c2ccco2)c1	none
Cc1ccc(S(=O)(=O)CCC(=O)Nc2nccs2)cc1	DT40 TDP1 no CPT inconclusive
O=C(Cn1c(=O)n(-c2ccccc2)c(=O)c2ccc(C(=O)NCc3ccc4c(c3)OCO4)cc21)Nc1ccc(F)c(Cl)c1	DT40 TDP1 CPT inconclusive, DT40 TDP1 no CPT inconclusive (no result: IL-1B inflam inh)
CCN(CC)S(=O)(=O)c1ccc2c(c1)N(CC(=O)N1CCN(c3cc(Cl)ccc3C)CC1)C(=O)CO2	DT40 TDP1 CPT inconclusive, DT40 TDP1 no CPT inconclusive (no result: IL-1B inflam inh)
CC1CCCCN1CCNC(=O)c1ccc2c(=O)n(Cc3ccc(Cl)cc3)c(=S)[nH]c2c1 (stereo not given)	HepG2 viability 13µM, TGFb SMAD3 inh inconclusive, DT40 TDP1 CPT inconclusive, IL-1B inflam inh -97, DT40 TDP1 no CPT inconclusive
O=C(CCCCl)NC(=S)Nc1cc(C(F)(F)F)ccc1N1CCOCC1	TGFb SMAD3 inh inconclusive, DT40 TDP1 CPT inconclusive, IL-1B inflam inh inconclusive, DT40 TDP1 no CPT 15µM
O=C(NCCc1ccc(Cl)cc1)C1CCC(CNc2nc(=S)[nH]c3ccccc23)CC1 (stereo not given)	DT40 TDP1 CPT 6.5µM, DT40 TDP1 no CPT 9.2µM
COC(=O)COc1ccc(-c2nccc(-c3ccc(Br)cc3)n2)cc1	DT40 TDP1 CPT 21µM, DT40 TDP1 no CPT inconclusive (no result: TDP1 inh)
S=C=Nc1cccc(NC(=S)NCCCCNC(=S)Nc2cccc(N=C=S)c2)c1	none (no result: HepG2 viability, TGFb SMAD3 inh, DT40 TDP1 CPT, IL-1B inflam inh, DT40 TDP1 no CPT)
CC(Oc1ccc(Br)cc1)C(=O)Nc1ccncc1 (stereo not given)	DT40 TDP1 CPT inconclusive, DT40 TDP1 no CPT inconclusive (no result: TDP1 inh)
CC(C)(C)n1nc(-c2ccc(Cl)cc2)c2c(N)ncnc21	TGFb SMAD3 inh inconclusive, DT40 TDP1 CPT 8.2µM!, DT40 TDP1 no CPT 18µM!
NS(=O)(=O)c1ccc(NC(=O)CSc2nc3c(cnn3-c3ccccn3)c(=O)[nH]2)cc1	none
CC1CN(CCC(=O)NCc2ccc3ncccc3c2)Cc2cc(Cl)ccc2O1 (stereo not given)	DT40 TDP1 no CPT inconclusive (no result: HepG2 viability, TGFb SMAD3 inh, IL-1B inflam inh, TDP1 inh)
O=C1CCCN2N=C(SCC(=O)Nc3ccccc3C(F)(F)F)SC2=N1	none
Cc1ccc2c(c1)S/C(=C/c1ccc[n+](CCO)c1)N2C	DT40 TDP1 CPT 0.651µM, DT40 TDP1 no CPT 1.16µM
CC(C)C(NC(=O)c1ccc(C(C)(C)C)cc1)C(=O)NCc1ccccn1 (stereo not given)	DT40 TDP1 CPT 9.2µM, DT40 TDP1 no CPT inconclusive
Nc1cc(S(=O)(=O)Nc2ccccc2Cl)ccc1N1CCOCC1	DT40 TDP1 CPT inconclusive, DT40 TDP1 no CPT inconclusive
COC(=O)c1cc(S(=O)(=O)Nc2cccc(OC)c2)cn1C	DT40 TDP1 CPT inconclusive, DT40 TDP1 no CPT 23µM (no result: TDP1 inh)
COc1cccc(NC(=O)c2ccco2)c1	none
NC1=NC2=C(CCCC2)C2(CCCCC2)S1	DT40 TDP1 CPT inconclusive, IL-1B inflam inh -65, DT40 TDP1 no CPT inconclusive
Cc1cccc2sc(NC(=O)C3CC3)nc12	none (no result: TDP1 inh)
COCCCn1cn[nH]c1=S	DT40 TDP1 CPT inconclusive, DT40 TDP1 no CPT 15µM
CCOC(=O)C1(CCOc2ccccc2)CCN(C(=O)c2ccc(-n3cccn3)cc2)CC1	TGFb SMAD3 inh inconclusive, DT40 TDP1 CPT inconclusive, DT40 TDP1 no CPT 21µM (no result: TDP1 inh)
COc1ccc(CCN2C(=O)N(c3ccc(OC)cc3)C(=O)C2CC(=O)Nc2ccccc2)cc1 (stereo not given)	DT40 TDP1 no CPT inconclusive
